Most compounds without a hit are left out; they make up all but 13% or so of the library.
USP8 block – inhibitors of human USP8 deubiquitinase. inhibition, % at 20 µM. 47,000 tested, 4.2% active. P40818. purified USP8, Ub-rhodamine cleavage fluorescence, 30 min
USP28 inh – blocks human USP28 ubiquitin-rhodamine cleavage; purified USP28, Ub-rhodamine cleavage fluorescence, 30 min; AID 1645857; Q96RU2; inhibition, % at 25 µM; 47,000 tested, 3% active
USP17 block – inhibitors of human USP17 deubiquitinase | A8MUK1 | AID 1645855 | purified USP17, Ub-rhodamine cleavage fluorescence, 3 h | inhibition, % at 50 µM | 47,000 tested, 6.5% active
USP30 block – human USP30 deubiquitinase inhibition. AID 1645860. 47,000 tested, 5.3% active. purified USP30, Ub-rhodamine cleavage fluorescence. inhibition, % at 25 µM
Target sequence (Q70CQ3 whole entry, looked up): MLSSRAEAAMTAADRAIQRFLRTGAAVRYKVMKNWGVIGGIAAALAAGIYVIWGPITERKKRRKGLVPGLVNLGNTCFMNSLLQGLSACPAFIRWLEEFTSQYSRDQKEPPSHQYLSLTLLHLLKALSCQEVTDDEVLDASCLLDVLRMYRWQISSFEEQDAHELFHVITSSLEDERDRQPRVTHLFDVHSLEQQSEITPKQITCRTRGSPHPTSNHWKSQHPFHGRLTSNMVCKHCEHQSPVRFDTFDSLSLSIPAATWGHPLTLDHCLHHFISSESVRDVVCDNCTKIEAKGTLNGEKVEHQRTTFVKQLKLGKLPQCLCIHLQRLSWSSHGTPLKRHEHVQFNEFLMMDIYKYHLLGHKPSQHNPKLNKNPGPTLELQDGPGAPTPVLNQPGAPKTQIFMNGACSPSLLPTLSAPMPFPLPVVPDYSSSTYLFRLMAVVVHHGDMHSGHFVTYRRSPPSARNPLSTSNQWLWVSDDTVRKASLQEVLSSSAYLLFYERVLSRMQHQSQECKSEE
* marks the source's active call; other numbers are inactive results; i = inactive; . = no result given. Rule as the data show it: active = inhibition above about 30%; inactive = the rest.

SMILES	USP8 block	USP28 inh	USP17 block	USP30 block
O=C(Cn1c(=O)[nH]c2ccccc2c1=O)NC1CC1	0	7	0	7
O=C(NC1CCCCC1)c1cccn1Cc1noc(C2CC2)n1	-7	-14	-15	-14
Cc1cc2cc(CNc3ncnc4c3nnn4C)ccc2[nH]1	10	-22	49*	-104
COC(=O)CC1CC23OC2(C(=O)c2c(O)cccc2C3=O)C(C)O1 (stereo unspecified)	-4	25	65*	-78
CC(C)C(=O)Nc1nc2ccc(CCC(=O)Nc3ccc(F)cc3F)cc2s1	-2	4	12	33*
CC(=O)Nc1ccc(C(=O)/C=C2\NCCc3cc4c(cc32)OCCCO4)cc1	44*	-73	-141	-272
O=C(O)C1(c2ccccc2)CCN(S(=O)(=O)c2ccc3c(c2)OCCO3)CC1	22	19	7	25
COc1ccc(C(C)NC(=O)c2cnc(-c3ccccc3)nc2-c2ccncc2)cc1 (stereo unspecified)	5	-126	40*	i
O=C(c1cn(-c2cc(N3CCCCC3)ncn2)cn1)N1CCCCC1	-1	16	-4	20
COc1cccc(-c2ccc(SCC(=O)Nc3ccc(F)c(F)c3)nn2)c1	32*	8	14	24
COc1ccc(CCn2c(-c3ccccc3)nc3c(c(=O)c4ccccc4n3C)c2=O)cc1	10	-16	-61	-50
CCOc1cc(N2CCOCC2)c(OCC)cc1NC(=O)c1cc2c(s1)CCC2	50*	13	36*	11
Cc1cccc(NC(=O)CSc2nnc(-c3n[nH]c4c3CCC4)n2N)c1C	51*	9	67*	38*
CCc1ccc(-n2ccc(=O)c(-c3nc(-c4ccncc4)no3)n2)cc1	-2	.	39*	.
c1csc(-c2csc(-c3ccc4c(c3)OCCO4)n2)c1	-54	8	-6	-12
Cn1c(=O)c2c(SCC(=O)NCc3ccc4c(c3)OCO4)nc(-c3ccc([N+](=O)[O-])cc3)nc2n(C)c1=O	-1	2	27	31*
N#Cc1ccc(C(=O)Nc2ccc3c(N4CCCC4)ncnc3c2)cc1	23	-2	31*	-12
COc1ccc(NCc2cc(=O)[nH]c3ccccc23)cc1	17	24	15	37*
O=C(Nc1nnc(-c2ccccc2)s1)C(F)(F)F	15	5	5	16
CSc1nc2ncn(CC(=O)Nc3cccc(Cl)c3)c(=O)c2s1	33*	1	60*	17
CN(C)C(=O)N1CCC(c2nnc3ccc(C(=O)NCc4ccccc4)cn23)C1 (stereo unspecified)	-16	-1	0	-6
O=C(c1cnc2ccccc2c1)N1CCCn2nnc(COCC3CC3)c2C1	-8	3	2	29
Cc1c(-c2nnc(-c3ccccn3)o2)nnn1-c1cccc(Cl)c1	1	94*	11	70*
O=C(C1CCCC1)N1CCCC1c1ccnc(Nc2ccccn2)n1 (stereo unspecified)	-7	-10	-3	-17
COCCCN1C(=O)C(CC(=O)Nc2ccc3c(c2)OCCO3)n2c1nc1ccccc12 (stereo unspecified)	18	1	18	8
SMILES	USP8 block	USP28 inh	USP17 block	USP30 block
COc1ccccc1CNC(=O)CCc1nnc2ccc(N3CCCCC3)nn12	1	-10	-6	-38
COc1c2c(cc3cc(O)c4c(=O)cc(C)oc4c13)CCC2=O	0	27	60*	-6
O=C(c1ccccc1)N1CCC2(CC1)Nc1cccnc1NC2=NCc1ccccc1	-76	-152	-121	-488
COc1ccc2c3c(c(=O)n(C)c2c1)C(=O)CC(=O)O3	-34	-15	-1	-18
O=c1ccc(-c2noc(Cc3cccc(Cl)c3)n2)c[nH]1	-46	68*	-6	-93
O=S1(=O)CCN(Cc2cccnc2)c2c(Oc3ccccc3F)nc(F)c(Cl)c21	15	2	13	12
COc1cc(N)c(Cl)cc1C(=O)OCC(=O)Nc1ccc(N2CCOCC2)cc1	39*	3	38*	5
Cc1ccc2nc(CCc3ccc(NS(=O)(=O)c4cccc(Cl)c4)cc3)[nH]c2c1	-4	37*	12	0
CCCN1C=NS(=O)(=O)c2cc(C(=O)Nc3cc(Cl)ccc3OC)ccc21	23	10	16	35*
CC1(C(=O)N2CCc3onc(-c4ccccc4F)c3C2)CCCO1 (stereo unspecified)	1	0	1	2
c1cncc(CN2CCC[C@H]2c2nc(-c3ccc(-n4ccnc4)nc3)no2)c1	24	0	41*	1
O=C(Nc1ccc2c(c1)OCO2)c1ccc2nc(C(F)(F)F)sc2c1	55*	12	17	-18
CCc1nc2c(c(=O)c3ccccc3n2C)c(=O)n1-c1ccc(C)cc1	31*	.	49*	.
Cc1cnc(NC(=O)C2CC(=O)N(c3ccc4c(c3)OCCO4)C2)s1 (stereo unspecified)	-3	0	-12	-8
Cc1cccc(OCC(=O)Nc2nc3c(s2)CCCC3)c1	-19	48*	13	24
O=C(CSc1nc2cc(S(=O)(=O)Nc3ccccc3Cl)ccc2o1)Nc1ccc(N2CCOCC2)cc1	9	23	.	53*
O=C(Nc1ccc(Cl)cc1F)c1cc(=O)[nH]c2ccccc12	-3	-9	-5	-12
O=C(Nc1cccc(-c2nc3ncccc3o2)c1)c1cccc(-c2cc3ccccc3oc2=O)c1	6	69*	68*	67*
C[C@H](NC(=O)C1(c2ccccc2)CCN(C(=O)[C@@H]2Cc3ccccc3CN2)CC1)C(=O)O	21	3	19	10
Cc1cc(C)n(CC2CN(Cc3ncc(C(C)(C)C)o3)CCO2)n1 (stereo unspecified)	-14	-26	-36	-69
Cc1ncc(-c2ccc(S(=O)(=O)Nc3ccc(Cl)cc3)cc2)o1	1	2	7	-2
CC(NC(=O)c1ccccc1)c1nc(-c2ccc(S(=O)(=O)N3CCCCC3)cc2)no1 (stereo unspecified)	5	4	21	0
Cc1nnc(NC(=O)c2cn(-c3ccc(Br)cc3)nn2)s1	-85	0	19	34*
CC1=CC[C@H](C2(C)Cc3c([nH]c(=O)[nH]c3=O)O2)CC1 (stereo partly specified)	-94	-1	-22	0
Cn1c(=O)cc(SCC(=O)NC2CCN(Cc3ccccc3)CC2)c2ccc(Cl)cc21	-3	18	34*	50*
N#Cc1cccc(NC(=O)N2CCCn3c(nc4ccccc43)C2)c1	14	27	16	27
O=C(Cn1c(=O)n(-c2ccc(F)cc2)c2ncccc21)NCc1ccccc1	37*	23	18	9
O=C(NNC1=NC2(CCCC2)Cc2ccccc21)c1cccnc1	6	4	26	32*
